# According to PubChem BioAssay (NCATS):
# Results filed as inconclusive are left out. Where a call stands in place of a potency, no number is given. Unmarked numbers belong to inactive results. Active and inactive are the calls of the source. Calls come from the whole dose curve; as a rule, active = well fitted inhibition curve with a large enough effect; inconclusive = small, poorly fitted or top-dose-only effect; inactive = flat fitted curve, though single readings scatter.
# Legend:
# CRL-7250 = normal cell line; experiment: Cytotoxic Profiling of Annotated Libraries Using Quantitative High-Throughput Screening (AID 1296008); conditions: Five cell lines viability, CellTiter-Glo ATP luminescence, 48-72 h; max response: hits give low values
# How it was run: (§1)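 Cytotoxicity was measured as CellTiter-Glo ATP luminescence, read after 10 min at room temperature. Compound treatment of the cells lasted 48 or 72 hr at 37 degrees Celsius in a qHTS format.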
# HEK293 = experiment: as above; conditions: Five cell lines viability, CellTiter-Glo ATP luminescence, 48-72 h; max response: hits give low values
# How it was run: as §1
# HaCat [1] = experiment: as above; conditions: Five cell lines viability, CellTiter-Glo ATP luminescence, 48-72 h; max response: hits give low values
# How it was run: as §1
# NIH3T3 = experiment: as above; conditions: Five cell lines viability, CellTiter-Glo ATP luminescence, 48-72 h; max response: hits give low values
# How it was run: as §1
# HACAT [2] = experiment: qHTS assay to identify novel small-molecules to repurpose for Merkel cell carcinoma treatment (AID 1296009); conditions: MCC and control cell lines, CellTiter-Glo viability, 72 h; at 44.8 µM (top of the series) unless noted
# How it was run: (§2)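 Cell viability, measured as CellTiter-Glo luminescence, was normalized between DMSO and no-cell wells. The cells had been exposed to 8- or 11-point compound dilutions for 72 hr at 37 degree celsius.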
# MCC-13 = experiment: as above; conditions: MCC and control cell lines, CellTiter-Glo viability, 72 h; series mostly up to 46 µM
# How it was run: as §2
# MCC-26 = experiment: as above; conditions: MCC and control cell lines, CellTiter-Glo viability, 72 h; series mostly up to 46 µM
# How it was run: as §2
# MKL-1 = experiment: as above; conditions: MCC and control cell lines, CellTiter-Glo viability, 72 h; series mostly up to 46 µM
# How it was run: as §2
# MKL-2 = experiment: as above; conditions: MCC and control cell lines, CellTiter-Glo viability, 72 h; series mostly up to 46 µM
# How it was run: as §2
# Note: nearly all actives have a fitted effect of over 60% in size.
# Potency is the fitted concentration of half-maximal effect.
Compound,max response (CRL-7250) [%],max response (HEK293) [%],outcome (HaCat [1]),max response (NIH3T3) [%],outcome (HACAT [2]),Potency (MCC-13),Potency (MCC-26),Potency (MKL-1),Potency (MKL-2),outcome (CRL-7250),outcome (NIH3T3),Potency (HEK293),"activity change, negative = cytotoxicity (MCC-13)","activity change, negative = cytotoxicity (MCC-26)","activity change, negative = cytotoxicity (MKL-1)","activity change, negative = cytotoxicity (MKL-2)"
CNC(=O)c1c(I)c(NC(C)=O)c(I)c(C(=O)O)c1I,-1.99,-7.17,inactive,0.318,inactive,inactive,inactive,inactive,inactive,,,,,,,
Cc1cnc(NS(=O)(=O)c2ccc(N)cc2)nc1,,-11.8,inactive,2.98,inactive,inactive,inactive,inactive,inactive,inactive,,,,,,
CC(C)C(=O)Nc1cccc(C(F)(F)F)c1,3.59,3.73,inactive,2.63,inactive,inactive,inactive,inactive,inactive,,,,,,,
Nc1ccc([N+](=O)[O-])c(C(F)(F)F)c1,1.39,4.93,inactive,0.447,inactive,inactive,inactive,inactive,inactive,,,,,,,
O=c1[nH]c2ccccc2c(=O)n1CCCl,-4.5,-6.35,inactive,,inactive,inactive,inactive,inactive,inactive,,inactive,,,,,
NS(=O)(=O)c1cc(C(=O)NN2C[C@H]3[C@H]4CCC(C4)[C@H]3C2)ccc1Cl,,4.38,inactive,,inactive,inactive,inactive,inactive,inactive,inactive,inactive,,,,,
CCCC(=O)OCOC(=O)C1=C(C)NC(C)=C(C(=O)OC)C1c1cccc(Cl)c1Cl (centres undefined),4.76,0.879,inactive,0.493,inactive,inactive,inactive,inactive,inactive,,,,,,,
Cc1coc2ccccc2c1=O,-0.524,3.92,inactive,,inactive,inactive,inactive,inactive,inactive,,inactive,,,,,
CCCCC(O)/C=C(C)/C=C/C=C/C(=O)N1CCCC1=O (centres undefined),0.43,1.86,inactive,,inactive,inactive,inactive,inactive,inactive,,inactive,,,,,
COc1ccc2c(c1)CCCC2=O,-5.59,-10.4,inactive,,inactive,inactive,inactive,inactive,inactive,,inactive,,,,,
CC(Oc1c(Cl)cccc1Cl)C1=NCCN1 (centres undefined),-2.82,4.99,inactive,3.55,inactive,inactive,inactive,inactive,inactive,,,,,,,
CCCC(CCC)(C(=O)OCC)C(=O)OCC,-5.21,2.87,inactive,4.44,inactive,inactive,inactive,inactive,inactive,,,,,,,
C[C@@H]1CCC[C@H](C)N1CCCC(O)(c1ccccc1)c1ccccn1 (some centres undefined),3.63,-3.44,inactive,-1.21,inactive,inactive,inactive,inactive,inactive,,,,,,,
C/C(=N/NC(=O)c1ccncc1)C(=O)O,0.746,2.14,inactive,0.247,inactive,inactive,inactive,inactive,inactive,,,,,,,
CCCc1ncc(C(=O)O)s1,-9.12,4.41,inactive,,inactive,inactive,inactive,inactive,inactive,,inactive,,,,,
CCCCCCOC(=O)NC(=N)c1ccc(NCc2nc3cc(C(=O)N(CCC(=O)OCC)c4ccccn4)ccc3n2C)cc1,2.91,,inactive,1.24,inactive,inactive,inactive,8.41 µM (active),15 µM (active),,,10.6 µM (active),,,,
CCOCCn1c(C2CCN(CCc3ccc(C(C)(C)C(=O)O)cc3)CC2)nc2ccccc21,-0.215,-1.51,inactive,-0.532,inactive,inactive,inactive,inactive,inactive,,,,,,,
NCC[C@H](O)C(=O)N[C@@H]1C[C@H](N)[C@@H](O[C@H]2O[C@H](CN)[C@@H](O)[C@H](O)[C@@H]2O)[C@H](O)[C@@H]1O[C@H]1O[C@H](CO)[C@@H](O)[C@H](N)[C@@H]1O,-2.25,-4.69,inactive,-2.83,inactive [at 0.588 µM],,,,,,,,1.29% [at 0.597 µM],13.8% [at 0.597 µM],9.09% [at 0.597 µM],22.5% [at 0.597 µM]
COCCc1ccccn1,-7.75,-0.362,inactive,,inactive,inactive,inactive,inactive,inactive,,inactive,,,,,
O=C(CCCl)NCc1ccccc1,-8.2,-4.62,inactive,,inactive,inactive,inactive,inactive,inactive,,inactive,,,,,
COc1cc2c(cc1OC)C(=O)CC2,,3.36,inactive,,inactive,inactive,inactive,inactive,inactive,inactive,inactive,,,,,
